# The panel holds about 83,000 compounds, 20% with a hit somewhere; the sample as a whole holds those more often.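 Plates (96-well) were seeded with cells, treated with compound at one concentration, and incubated for 48 hours before percent growth was determined.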 Values without a mark were called inactive. Activity calls are given as the source filed them. How the source made its calls: active means growth percent below 10; inactive means the rest.
# System: MDA-MB-468 breast
# Assay: NCI-60 one-dose screen, 48 h (100 = growth as untreated, 0 = no growth, -100 = all killed)
# Conditions: 10 µM unless noted
row,SMILES,growth
1,CCn1c(SCc2ccc(C)cc2)nnc1-c1nn(-c2ccc(Cl)cc2Cl)c(-c2ccc(Cl)cc2)c1C,6.59% (active)
2,O=S(=O)(Nc1ccc(NS(=O)(=O)c2ccccc2)c(Cl)c1)c1ccccc1,116%
3,O=C(/C=C/c1ccccc1)c1cccc(OCCCOc2cccc(C(=O)/C=C/c3ccccc3)c2)c1,93.9%
4,O=C1c2ccccc2C(=O)c2sc(Nc3ccc(Cl)cc3)nc21,28.6%
5,CCCCCCCCCCC1CO1 (centres undefined),94.1%
6,COc1cc(-c2ccc(-c3ccc(C(=N)N)cc3)s2)cc(OC)c1OC,-22.8% (active)
7,C=C1N(C)c2ccc(Cl)cc2C1(C)C,5.23% (active)
8,Cc1nc2sc(C(=O)Nc3cccc(Cl)c3C)c(N)c2cc1C(=O)c1ccccc1,-4.28% (active)
9,Cc1nn(-c2ccccc2)c2nc3c(nc12)C1=NCCN1C(c1ccc(Cl)cc1)N3 (centres undefined),48.2%
10,O=C(c1ccccc1)c1ccc(N2C(=O)C3C4c5ccccc5C(/C=C/C(=O)c5ccccn5)(c5ccccc54)C3C2=O)cc1 (centres undefined),21.9%
11,COc1ncc(-c2ccc3nc(N)n(-c4ccccc4C(F)(F)F)c(=O)c3c2)cc1S(=O)(=O)Nc1ccc(F)cc1F,-37.3% (active)
12,COC1=C(C)C(=O)c2c(c(CCCl)c3n2CCC3OC(C)=O)C1=O (centres undefined),85.5%
13,O=C(Nc1ccc(CN2CCOCC2)c(C(F)(F)F)c1)c1nc2ccc3[nH]ncc3c2c2c1CCCC2,97.2%
14,O=C1[C@H]2Cc3c([nH]c4ccccc34)[C@@H](c3ccc(Br)cc3)N2C(=O)CN1C1CCN(Cc2ccccc2)CC1,-4.01% (active)

# Reference: PubChem BioAssay (NCI)
